Screening results from PubChem BioAssay.
Wnt bcat act – Wnt/beta-catenin pathway activators, primary screen, cell-based, plate reader, single point. 300,000 compounds, 1.2% hits. AID 743398, 2014. Wnt/beta-catenin reporter cell assay, activator. activation, % at 9.35 µM; in the data active = activation above about 30%, passing the limit was not always enough
esBAF inh – Bmi1 luciferase reporter increase in mESCs, primary screen, esBAF inhibitor project, mouse ES cells, Bmi1 luciferase knock-in, single point | 24 h; 100% = twice the neutral-well signal | reporter increase, % at 12.5 µM | 350,000 compounds, 2% hits; in the data active = activation above about 40%;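 also: a rise in the Bmi1 reporter signal indicates esBAF inhibition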
DAX1 StAR inh – DAX1 (NR0B1) inhibitors on StAR promoter, primary screen, cell-based, luminescence, SF-1 (NR5A1), full-length DAX-1; HEK293T StAR-luciferase reporter, SF-1/DAX-1 repression relief; inhibition, % at 6.8 µM; 370,000 compounds, 1.1% hits; AID 652010, 2013;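 active = inhibition above the mean over all tested compounds plus 3 SD, cut at about 3.6% in these data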;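 also: higher inhibition means more luminescence from relief of DAX-1 repression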
ssDAF12 agonist – S. stercoralis DAF-12 nuclear receptor activators, primary screen, cell-based, luminescence, HEK293, GRIP1 co-expression, lit1-tk-luc. Nuclear hormone receptor DAF-12 (Strongyloides stercoralis). HEK293 ssDAF-12/GRIP1 lit1-tk-luc reporter; % of 3 µM dafachronic acid response. activation, % at 6.8 µM. 370,000 compounds, 1% hits. AID 652126, 2013;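 active = activation above the mean over all tested compounds plus 3 SD, cut at about 0.9% in these data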
hcDAF-12 act – H. contortus DAF-12 nuclear receptor activators, primary screen, cell-based, luminescence, HEK293, lit1-tk-luc reporter; HEK293 hcDAF-12 lit1-tk-luc reporter; 0% DMSO, 100% Δ7-dafachronic acid; activation, % at 6.8 µM; 370,000 compounds, 1.4% hits; AID 652067, 2013;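 active = activation above the mean of all tested compounds plus 3 SD, cut at about 5.5% in these data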
hgDAF-12 ag – H. glycines DAF-12 receptor agonists, primary screen, cell-based, luminescence, HEK293, GAL4 fusion, UAS-luciferase; Nuclear hormone receptor DAF-12 (Heterodera glycines), GAL4 fusion; HEK293 GAL4-hgDAF12 UAS-luciferase reporter, agonist luminescence; normalized to butyrate control; activation, % at 6.8 µM; 370,000 compounds, 1.8% hits;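 active = activation above a cutoff set at the mean of all screened compounds plus 3 SD, cut at about 10% in these data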
LXR ag – LXR agonists, Gal4 luciferase reporter, confirmation, counter-screen for hcDAF-12 agonist project, cell-based, luminescence, HEK293, H. contortus campaign. shares compounds with hcDAF-12 act. HEK293 Gal4-LXR tk-luc reporter, 24 h; normalized: DMSO 0%, positive control 100%. activation, % at 6.8 µM. 3,400 tested, under 10 active. AID 743027, 2013;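 active = mean percent activation of the reporter above a cutoff set as the average over tested compounds plus their standard deviation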
Target sequence (P55055 whole entry, looked up, the tested form may be a part): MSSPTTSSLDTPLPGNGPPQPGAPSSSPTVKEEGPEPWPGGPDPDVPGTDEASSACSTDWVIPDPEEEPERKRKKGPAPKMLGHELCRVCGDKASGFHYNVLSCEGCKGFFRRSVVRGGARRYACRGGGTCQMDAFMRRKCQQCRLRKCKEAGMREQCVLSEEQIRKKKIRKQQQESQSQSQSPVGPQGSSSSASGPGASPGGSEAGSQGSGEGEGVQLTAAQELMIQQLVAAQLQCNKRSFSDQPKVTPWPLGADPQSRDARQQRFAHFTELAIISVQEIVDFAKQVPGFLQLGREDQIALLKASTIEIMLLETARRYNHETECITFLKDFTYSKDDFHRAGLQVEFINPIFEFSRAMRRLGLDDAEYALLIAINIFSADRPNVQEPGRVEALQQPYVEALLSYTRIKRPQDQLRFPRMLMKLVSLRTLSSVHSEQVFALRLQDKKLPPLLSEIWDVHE
hcDAF12 ag – H. contortus DAF-12 receptor agonists, confirmation, cell-based, luminescence, HEK293, lit1-tk-luc, triplicate | shares compounds with hcDAF-12 act | HEK293 hcDAF-12 lit1-tk-luc reporter; % of Δ7-dafachronic acid response | activation, % at 6.8 µM | 3,400 compounds, 61% hits | AID 743032, 2013;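 active = mean activation across triplicate tests above the threshold derived from the earlier primary screen, cut at about 5.5% in these data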
hgDAF12 conf – H. glycines DAF-12 receptor agonists, confirmation, cell-based, luminescence, HEK293, GAL4-LBD fusion; shares compounds with hgDAF-12 ag; AID 743050, 2013; 3,300 compounds, 80% hits; activation, % at 6.8 µM; HEK293 GAL4-hgDAF12 luciferase reporter, agonist mode; percent of butyrate response;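 active = mean activation over triplicate wells above the hit cutoff derived from the earlier primary screen, cut at about 11% in these data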
LXR ag 2 – LXR agonists, Gal4 luciferase reporter, confirmation, counter-screen for hgDAF-12 agonist project, cell-based, luminescence, HEK293, H. glycines campaign. 3,300 tested, under 10 active. shares compounds with hgDAF-12 ag. 24 h. activation, % at 6.8 µM;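 active = mean activation of the triplicate above a set limit carried over from the primary screen, none filed active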
Each line names hits and unclear results; the compound was inactive in the other large screens (follow-up assays come after a bar, where shown). In the library only some 4.2% were active in any assay of this set; here they are far more common.

COc1ccc(-c2nnn(-c3cc(Cl)cc(Cl)c3)c2N)cc1	none (no result: esBAF inh)
COc1ccc(-c2cnc3c(c2)C(=O)N([C@H](C)CO)C[C@H](C)[C@H](CN(C)C(=O)C2CCCCC2)O3)cc1	none (no result: Wnt bcat act, DAX1 StAR inh, ssDAF12 agonist, hcDAF-12 act, hgDAF-12 ag)
O=C(O)C(c1ccccc1)c1ccccc1	none
Cc1ccc(C(=O)Nc2ccc3c(c2)OCCO3)o1	hcDAF-12 act 9.2, hgDAF-12 ag 13 | LXR ag inactive | hcDAF12 ag inactive | hgDAF12 conf 14 | LXR ag 2 inactive
CO[C@H]1CN(C)C(=O)c2ccc(NC(C)=O)cc2OC[C@@H](C)N(C(=O)Cc2cccnc2)C[C@H]1C	none (no result: Wnt bcat act, DAX1 StAR inh, ssDAF12 agonist, hcDAF-12 act, hgDAF-12 ag)
O=C(Nc1ccccc1F)N1C[C@H]2[C@@H](c3ccccc31)[C@H](CO)N2C(=O)C1CC1	none (no result: Wnt bcat act, DAX1 StAR inh, ssDAF12 agonist, hcDAF-12 act, hgDAF-12 ag)
O=C1N=C(N2CCCC2)S/C1=C\c1ccccc1	none
CC(C)c1ccc2nc(NC(=O)C3CC3)sc2c1	Wnt bcat act 58, esBAF inh 57, hcDAF-12 act 7.0, hgDAF-12 ag 22 | LXR ag inactive | hcDAF12 ag inactive | hgDAF12 conf 17 | LXR ag 2 inactive
O=C1CC(c2ccccc2)Sc2nc3ccccc3n21 (stereo unspecified)	Wnt bcat act 34.6, DAX1 StAR inh 4.0, ssDAF12 agonist 1.1, hcDAF-12 act 6.9, hgDAF-12 ag 19.1 (no result: esBAF inh) | LXR ag inactive | hcDAF12 ag 7.3 | hgDAF12 conf 11.8 | LXR ag 2 inactive
COc1ccc2cc(-c3ccccc3)ncc2c1	Wnt bcat act 32, ssDAF12 agonist 1.8, hcDAF-12 act 13, hgDAF-12 ag 16 | LXR ag inactive | hcDAF12 ag 14 | hgDAF12 conf 20 | LXR ag 2 inactive
CCC(CC)c1nnc(NC(=O)C2CCCO2)s1 (stereo unspecified)	none (no result: esBAF inh)
CNC[C@H]1Oc2ccc(NC(=O)Cc3ccccc3)cc2CC(=O)N([C@H](C)CO)C[C@H]1C	none (no result: Wnt bcat act, DAX1 StAR inh, ssDAF12 agonist, hcDAF-12 act, hgDAF-12 ag)
COCCN1Cc2c(sc(C)c2C)N(C(=O)c2ccccc2)C1	ssDAF12 agonist 1.7, hcDAF-12 act 9.2, hgDAF-12 ag 14 | LXR ag inactive | hcDAF12 ag inactive | hgDAF12 conf inactive | LXR ag 2 inactive
COc1ccc(-c2csc(-n3cccn3)n2)cc1	Wnt bcat act 33, esBAF inh 68, hcDAF-12 act 7.0, hgDAF-12 ag 14 | LXR ag inactive | hcDAF12 ag inactive | hgDAF12 conf 18 | LXR ag 2 inactive
Cc1ccc(C(=O)Nc2ccc3ncccc3c2)cc1	none
COC(=O)CSc1nc2cc(OC)ccc2cc1C#N	DAX1 StAR inh 3.8, hcDAF-12 act 8.2, hgDAF-12 ag 15.2 (no result: Wnt bcat act) | LXR ag inactive | hcDAF12 ag 7.8 | hgDAF12 conf 23.1 | LXR ag 2 inactive
